Structures can show the parent of a compound that is named as a salt.

What all share (experiment): cell proliferation relative to vehicle (% of vehicle); higher = less growth inhibition
What all share (conditions): 72 h

The test system of assay [1] is U2932 TK216-resistant clone 2. The gist of the method: (§1)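 A targeted inhibitor library of 348 compounds was tested on the ABC-DLBCL line U2932, both parental and two clones made resistant to an ETS-targeting agent by repeated exposure over almost a year. Cells were grown at 37°C and 5% CO2 in medium with 10% FBS, then treated at 500 nM or 50 nM for 72 h. MTT was added for 4 h, stopped with 25% SDS, and absorbance was read on a Cytation 3. Proliferation is reported as percent of proliferating cells relative to vehicle (DMSO).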

For assay [2], the system named is U2932 TK216-resistant clone 3. The gist of the method: as §1
The next assay concerns U2932 parental. The gist of the method:
as §1

For `COc1cc2c(cc1O)CC[C@@H]1[C@@H]2CC[C@]2(C)[C@@H](O)CC[C@@H]12` [2-Methoxyestradiol (2-MeOE2)], the cell proliferation in assay [1] (50 nM) amounted to 105; in assay [1] (500 nM) it was 102; in assay [2] (50 nM) it was 103; in assay [2] (500 nM) it was 83.4; in the assay with U2932 parental (50 nM), 99.8; in the assay with U2932 parental (500 nM), 54.

On to `C[C@@H]1CCN(C(=O)CC#N)C[C@@H]1N(C)c1ncnc2[nH]ccc12`, for which the cell proliferation in assay [1] (50 nM) was 102; in assay [1] (500 nM), 104; in assay [2] (50 nM), 113; in assay [2] (500 nM), 98.5; in the assay with U2932 parental (50 nM), 109; with U2932 parental (500 nM) it was 107.

Turning to `O=c1ncccn1[C@@H]1O[C@H](CO)[C@@H](O)[C@H]1O` [Zebularine], the cell proliferation in assay [1] (50 nM) turned out to be 111; in assay [1] (500 nM), 95.5; in assay [2] (50 nM) it was 102; in assay [2] (500 nM), 99.9; in the assay on U2932 parental (50 nM) it was 105; in the assay on U2932 parental (500 nM), 102.

`Cc1cn(-c2cc(NC(=O)c3ccc(C)c(Nc4nccc(-c5cccnc5)n4)c3)cc(C(F)(F)F)c2)cn1` [Nilotinib (AMN-107)]: the cell proliferation in assay [1] (50 nM) was 106; in assay [1] (500 nM) it was 110; in assay [2] (50 nM), 102; in assay [2] (500 nM), 106; with U2932 parental (50 nM), 103; in the assay with U2932 parental (500 nM) it was 103.

For `CCN(CC)CCNC(=O)c1c(C)[nH]c(/C=C2\C(=O)Nc3ccc(F)cc32)c1C` [Sunitinib Malate], the cell proliferation stood at 107 in assay [1] (50 nM); 94.6 in assay [1] (500 nM); 99.4 in assay [2] (50 nM); 92.6 in assay [2] (500 nM); 101 with U2932 parental (50 nM); 104 in the assay on U2932 parental (500 nM).

On to `COc1cc(Nc2ncc(F)c(Nc3ccc4c(n3)NC(=O)C(C)(C)O4)n2)cc(OC)c1OC` [R406 (free base)], for which the cell proliferation in assay [1] (50 nM) was 98; in assay [1] (500 nM), 87.2; in assay [2] (50 nM) it was 103; in assay [2] (500 nM), 98.3; in the assay with U2932 parental (50 nM) it was 94.8; in the assay with U2932 parental (500 nM) it was 92.8.

`Cn1cc(-c2ccc3c(c2)CCN3C(=O)Cc2cccc(C(F)(F)F)c2)c2c(N)ncnc21`: the cell proliferation in assay [1] (50 nM) was 105; in assay [1] (500 nM) it was 102; in assay [2] (50 nM) it was 108; in assay [2] (500 nM), 121; with U2932 parental (50 nM), 101; with U2932 parental (500 nM) it was 105.

For `CNC(=O)c1cc(Oc2ccc(NC(=O)Nc3ccc(Cl)c(C(F)(F)F)c3)cc2)ccn1` [Sorafenib], the cell proliferation in assay [1] (50 nM) came out at 114; in assay [1] (500 nM), 107; in assay [2] (50 nM) it was 105; in assay [2] (500 nM), 122; in the assay on U2932 parental (50 nM) it was 101; with U2932 parental (500 nM), 112.

For the compound `O=C(NOC[C@H](O)CO)c1ccc(F)c(F)c1Nc1ccc(I)cc1F`, the cell proliferation in assay [1] (50 nM) was determined as 101; in assay [1] (500 nM), 101; in assay [2] (50 nM), 96.6; in assay [2] (500 nM), 96; in the assay with U2932 parental (50 nM), 92.3; with U2932 parental (500 nM), 91.5.

`COc1cc(Nc2ncc3c(n2)-c2ccc(Cl)cc2C(c2c(F)cccc2OC)=NC3)ccc1C(=O)O` [Alisertib (MLN8237)]: the cell proliferation in assay [1] (50 nM) came to 73.6; in assay [1] (500 nM), 79.3; in assay [2] (50 nM) it was 61.8; in assay [2] (500 nM), 72.8; in the assay with U2932 parental (50 nM) it was 52.2; in the assay on U2932 parental (500 nM) it was 53.2.

On to `COc1cc([C@@H]2c3cc4c(cc3[C@@H](O[C@@H]3O[C@@H]5CO[C@@H](c6cccs6)O[C@H]5[C@H](O)[C@H]3O)[C@H]3COC(=O)[C@H]23)OCO4)cc(OC)c1O` [Teniposide], for which the cell proliferation in assay [1] (50 nM) came to 59; in assay [1] (500 nM) it was 8.54; in assay [2] (50 nM), 83; in assay [2] (500 nM), 19.8; in the assay with U2932 parental (50 nM) it was 67.7; with U2932 parental (500 nM), 16.8.

`CN(C)CCOc1ccc(/C(=C(/CCCl)c2ccccc2)c2ccccc2)cc1` [Toremifene Citrate]: the cell proliferation in assay [1] (50 nM) is 102; in assay [1] (500 nM), 84.4; in assay [2] (50 nM), 101; in assay [2] (500 nM), 75.1; in the assay on U2932 parental (50 nM), 101; in the assay on U2932 parental (500 nM), 88.8.

With `CS(=O)(=O)c1ccc(C(=O)Nc2ccc(Cl)c(-c3ccccn3)c2)c(Cl)c1` [Vismodegib (GDC-0449)], the cell proliferation in assay [1] (50 nM) was 106; in assay [1] (500 nM), 108; in assay [2] (50 nM), 108; in assay [2] (500 nM), 113; in the assay with U2932 parental (50 nM) it was 98.2; with U2932 parental (500 nM) it was 103.

`Cc1ccc2c(=O)c3cccc(CC(=O)O)c3oc2c1C` [DMXAA (Vadimezan)]: the cell proliferation worked out at 110 in assay [1] (50 nM); 99.3 in assay [1] (500 nM); 101 in assay [2] (50 nM); 95.3 in assay [2] (500 nM); 101 in the assay with U2932 parental (50 nM); 99.2 with U2932 parental (500 nM).

For the compound `CN(C)c1nc(N(C)C)nc(N(C)C)n1` [Altretamine], the cell proliferation in assay [1] (50 nM) worked out at 105; in assay [1] (500 nM), 102; in assay [2] (50 nM) it was 106; in assay [2] (500 nM) it was 96.6; with U2932 parental (50 nM), 97.7; in the assay on U2932 parental (500 nM) it was 104.

With `Cc1cc(NC(=O)c2cccc(NC(=O)/C=C/CN(C)C)c2)ccc1Nc1nccc(-c2cccnc2)n1`, the cell proliferation in assay [1] (50 nM) was 99.5; in assay [1] (500 nM), 106; in assay [2] (50 nM) it was 108; in assay [2] (500 nM), 116; in the assay on U2932 parental (50 nM), 96.8; with U2932 parental (500 nM), 103.

Take `C[C@H]1c2cccc(O)c2C(=O)C2=C(O)[C@]3(O)C(=O)C(C(N)=O)=C(O)[C@@H](N(C)C)[C@@H]3[C@@H](O)[C@@H]21` [Doxycycline Hyclate]: the cell proliferation in assay [1] (50 nM) came out at 104; in assay [1] (500 nM), 105; in assay [2] (50 nM) it was 102; in assay [2] (500 nM), 102; with U2932 parental (50 nM), 106; with U2932 parental (500 nM), 105.

Consider `O=C(Nc1c[nH]nc1-c1nc2ccc(CN3CCOCC3)cc2[nH]1)NC1CC1`, for which the cell proliferation in assay [1] (50 nM) turned out to be 90.5; in assay [1] (500 nM), 67.5; in assay [2] (50 nM), 75.8; in assay [2] (500 nM) it was 60.1; in the assay with U2932 parental (50 nM), 69.3; in the assay with U2932 parental (500 nM) it was 54.2.

Consider `O=C(Nc1cc(C(F)(F)F)cc(C(F)(F)F)c1)c1cc(Cl)ccc1O`, for which the cell proliferation in assay [1] (50 nM) was 103; in assay [1] (500 nM), 104; in assay [2] (50 nM), 109; in assay [2] (500 nM) it was 102; with U2932 parental (50 nM), 102; in the assay with U2932 parental (500 nM), 101.

On to `O=S(=O)(O)CCS` [Mesna], for which the cell proliferation turned out to be 110 in assay [1] (50 nM); 116 in assay [1] (500 nM); 101 in assay [2] (50 nM); 103 in assay [2] (500 nM); 95.4 with U2932 parental (50 nM); 103 in the assay with U2932 parental (500 nM).

On to `CCN(c1cc(-c2ccc(CN3CCOCC3)cc2)cc(C(=O)NCc2c(C)cc(C)[nH]c2=O)c1C)C1CCOCC1`, for which the cell proliferation stood at 92.4 in assay [1] (50 nM); 80.1 in assay [1] (500 nM); 96.4 in assay [2] (50 nM); 87.6 in assay [2] (500 nM); 89.5 in the assay with U2932 parental (50 nM); 82.5 in the assay on U2932 parental (500 nM).

`CNc1nc(Nc2cn(C(C)(C)C#N)nc2C)ncc1C(F)(F)F`: the cell proliferation is 101 in assay [1] (50 nM); 96.4 in assay [1] (500 nM); 101 in assay [2] (50 nM); 95.2 in assay [2] (500 nM); 100 with U2932 parental (50 nM); 98.2 in the assay with U2932 parental (500 nM).

As to `CC(C)(C#N)c1cc(Cn2cncn2)cc(C(C)(C)C#N)c1` [Anastrozole], the cell proliferation came out at 99.8 in assay [1] (50 nM); 108 in assay [1] (500 nM); 103 in assay [2] (50 nM); 101 in assay [2] (500 nM); 105 in the assay with U2932 parental (50 nM); 96.7 in the assay on U2932 parental (500 nM).

`CC(C)NCCCn1c(Sc2cc3c(cc2I)OCO3)nc2c(N)ncnc21`: the cell proliferation in assay [1] (50 nM) was found to be 113; in assay [1] (500 nM) it was 6.42; in assay [2] (50 nM), 105; in assay [2] (500 nM) it was 31.6; in the assay with U2932 parental (50 nM) it was 112; with U2932 parental (500 nM), 6.73.

Values taken from the supplement of paper PMC13172266.
